Records with an inconclusive call do not appear. Entries that show only a call come without a potency. The source made the active and inactive calls. Calls follow the shape of the dose curve; as a rule, active = well fitted curve in the direction sought with a large enough effect; inconclusive = small, poorly fitted or top-dose-only effect, or another doubt; inactive = no such curve, though single readings can be large; an effect the other way counts as inactive or inconclusive.
What was measured:
[1] = Quantitative High-Throughput drug screen in 47 multiple myeloma cell lines against the NCATS MIPE library collection: ARP1_JJKsccF8 cell viability assay (AID 1918928; also: nearly all actives have a fitted effect of over 40% in size)
How it was run: (§1)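 CellTiter-Glo luminescence after 48 h exposure gives viability, scaled between DMSO-only (100%) and media-only (0%) controls. Library compounds are pinned onto 500 myeloma cells per well, incubated at 37C with 5% CO2.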

[2] = Quantitative High-Throughput drug screen in 47 multiple myeloma cell lines against the NCATS MIPE library collection: JIM3_ECACC cell viability assay (AID 1918963; also: nearly all actives have a fitted effect of over 35% in size)
How it was run: (§2)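 Steps: seed 500 cells per well; pin-transfer MIPE 4.0 library; incubate 48 h at 37C, 5% CO2, humidified; add CellTiter-Glo, 5 min room temperature; read luminescence.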

[3] = Quantitative High-Throughput drug screen in 47 multiple myeloma cell lines against the NCATS MIPE library collection: ARD_JJKsccE7 cell viability assay (AID 1918929)
How it was run: (§3)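 Myeloma cell lines, 500 cells per well, exposed to MIPE 4.0 library compounds for 48 h at 37C, 5% CO2. Viability from ATP by CellTiter-Glo luminescence; normalised to DMSO (100%) and media-only (0%) wells.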

[4] = Quantitative High-Throughput drug screen in 47 multiple myeloma cell lines against the NCATS MIPE library collection: Karpas620_DSMZ cell viability assay (AID 1918959); also: nearly all actives have a fitted effect of over 30% in size
How it was run: as §2

[5] = Quantitative High-Throughput drug screen in 47 multiple myeloma cell lines against the NCATS MIPE library collection: KMM1_JCRB cell viability assay (AID 1918960); also: nearly all actives have a fitted effect of over 30% in size
How it was run: as §1

[6] = Quantitative High-Throughput drug screen in 47 multiple myeloma cell lines against the NCATS MIPE library collection: KHM11_PLB cell viability assay (AID 1918962); also: nearly all actives have a fitted effect of over 35% in size
How it was run: as §2

[7] = Quantitative High-Throughput drug screen in 47 multiple myeloma cell lines against the NCATS MIPE library collection: JIM1_ECACC cell viability assay (AID 1918964)
How it was run: as §3

[8] = Quantitative High-Throughput drug screen in 47 multiple myeloma cell lines against the NCATS MIPE library collection: INA6_PLB cell viability assay (AID 1918965; also: nearly all actives have a fitted effect of over 55% in size)
How it was run: (§4)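 CellTiter-Glo luminescence (ATP) after 48 h compound exposure, 37C/5% CO2; 500 cells/well; MIPE 4.0 approved/investigational drugs pinned in; DMSO = 100%, media only = 0% viability.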

[9] = Quantitative High-Throughput drug screen in 47 multiple myeloma cell lines against the NCATS MIPE library collection: Karpas417_ECACC cell viability assay (AID 1918961); conditions: Karpas417 myeloma viability, CellTiter-Glo ATP luminescence, 48 h; viability (% of DMSO): at 45.8 µM (top of the series)
How it was run: as §4
Potency is read from the fitted curve at half-maximal effect.

With `CC(C)[N+]1(C)[C@@H]2CC[C@H]1CC(OC(=O)C(CO)c1ccccc1)C2` (some centres not stated) the Potency [1] was “inactive” and the Potency [2] was “inactive”.

For `O=C(NOCC1CC1)c1ccc(F)c(F)c1Nc1ccc(I)cc1Cl`, the Potency [3] was 11.8 µM (active), the Potency [4] was 0.372 µM (active) and the Potency [5] was 6.62 µM (active). The Potency [6] was 0.0235 µM (active), the Potency [2] was 6.62 µM (active) and the Potency [7] was 9.35 µM (active). For the same compound, the Potency [8] was 9.35 µM (active).

With `O=C(c1ccccc1)c1ccc2n1CCC2C(=O)O` (configuration not stated) the Potency [3] was “inactive”, the Potency [4] was “inactive” and the Potency [5] was “inactive”. For the same compound, the Potency [9] was “inactive”, the Potency [6] was 8.33 µM (active) and the Potency [2] was 16.6 µM (active). The Potency [8] was 10.5 µM (active).

With `COc1cc2c(N3CCN(C(=O)Nc4ccc(OC(C)C)cc4)CC3)ncnc2cc1OCCCN1CCCCC1` the Potency [3] was “inactive”, the Potency [4] was “inactive” and the Potency [5] was “inactive”. For the same compound, the Potency [6] was 8.33 µM (active) and the Potency [8] was 3.72 µM (active).

With `CCCS(=O)c1ccc2nc(NC(=O)OC)[nH]c2c1` (configuration not stated) the Potency [1] was 23.5 µM (active), the Potency [4] was “inactive” and the Potency [5] was “inactive”. For the same compound, the Potency [7] was “inactive”.

For `CC(C)C[C@H](NC(=O)[C@H](Cc1ccccc1)NC(=O)c1cnccn1)B(O)O`, the Potency [1] was 0.0083 µM (active), the Potency [6] was 0.0083 µM (active) and the Potency [2] was 0.0235 µM (active).

In the case of `COc1cc(Nc2c(C#N)cnc3cc(OCCCN4CCN(C)CC4)c(OC)cc23)c(Cl)cc1Cl`, the Potency [1] is reported as 18.7 µM (active), the Potency [4] is reported as 11.8 µM (active) and the Potency [6] is reported as 5.26 µM (active). For the same compound, the Potency [2] was 18.7 µM (active) and the Potency [8] was 0.418 µM (active).

With `COc1cc2c(cc1OC)C1CC(=O)C(CC(C)C)CN1CC2` (configuration not stated) the Potency [3] was “inactive”, the Potency [4] was “inactive” and the Potency [5] was “inactive”. For the same compound, the Potency [9] was “inactive”, the Potency [6] was “inactive” and the Potency [2] was “inactive”. For the same compound, the Potency [7] was “inactive”.

In the case of `CS(=O)(=O)OCCCCOS(C)(=O)=O`, the Potency [3] is reported as “inactive”, the Potency [4] is reported as “inactive” and the Potency [5] is reported as “inactive”. For the same compound, the Potency [2] was “inactive” and the Potency [8] was “inactive”.

With `C[C@]12CCC(=O)C=C1CC[C@@H]1[C@H]2[C@@H](O)C[C@@]2(C)[C@H]1CC[C@]2(O)C(=O)CO` the Potency [3] was 0.0118 µM (active), the Potency [4] was “inactive” and the Potency [2] was “inactive”. For the same compound, the Potency [7] was “inactive”.

With `Cc1ccc(NC(=O)c2ccc(CN3CCN(C)CC3)cc2)cc1Nc1nccc(-c2cccnc2)n1` the Potency [8] was 16.6 µM (active).

For `Clc1ccc(C(Cn2ccnc2)OCc2ccsc2Cl)c(Cl)c1` (configuration not stated), the Potency [9] was 18.7 µM (active) and the Potency [8] was 26.4 µM (active).

Reference: PubChem BioAssay (NCATS)
